# System: MLK3
# Conditions: concentration: 1 μM,replicates: in singlicate; n = 1
# 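Further: KINOMEscan kinase panel screen.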
row,Compound,%Inh [%]
1,O=C(Nc1cccc(Oc2ccc3nccn3n2)c1)Nc1cccc(C(F)(F)F)c1,0
2,CN(c1ccccc1CNc1nc(Nc2ccc3c(c2)CC(=O)N3)ncc1C(F)(F)F)S(C)(=O)=O,92.9
3,NC(=O)c1ccc(-c2cc3ncnc(SCC(=O)O)c3s2)cc1,0
4,Cn1ccc2ncnc(Oc3ccc(NC(=O)Nc4cc(C(C)(C)C)on4)c(Cl)c3)c21,0
5,COC(=O)Nc1nc2cc(Oc3ccc(NC(=O)Nc4cc(C(F)(F)F)ccc4Cl)cc3)ccc2[nH]1.Cl [GW697465],8
6,COc1cc2c(Nc3ccc(NC(=O)c4ccccc4)cc3)ncnc2cc1OCCCN1CCOCC1 [GSK301329],13
7,C[C@@H]1CNc2c(sc3ccc4nc(-c5ccc(O)cc5)ccc4c23)C(=O)N1,0
8,CN(c1cccc(CNc2nc(Nc3ccc4c(c3)CC(=O)N4)ncc2C(F)(F)F)c1)S(C)(=O)=O,87
9,O=C(Nc1ccc(Oc2ccc3nc(NC(=O)C4CC4)cn3n2)c(F)c1)c1cccn(-c2ccccc2)c1=O,10
10,Nc1nccc(-c2ccc3c(N)n[nH]c3c2)n1 [GSK1034945],0
11,CNC(=O)c1ccccc1Nc1nc(Nc2cccc(CS(C)(=O)=O)c2)ncc1C.O=CO [GSK1520489],72
12,C[C@@H](Oc1cc(-n2cnc3cc(-c4ccncc4)ccc32)sc1C(N)=O)c1ccccc1Cl [GSK479719],24
13,N#Cc1cccc(C(=O)NC2CCN(c3ccnc(Nc4ccc(F)cc4)n3)C2)c1 (centres unmarked) [GSK1379708],9
14,FC(F)(F)c1cc(Br)cc(Nc2nccc(-c3cnn4ncccc34)n2)c1 [GW810578],11
15,NC(=O)Nc1sc(-c2ccc(F)cc2)cc1C(N)=O [GW789449],35
16,CC(=O)Nc1ccc(-c2cc3ncnc(SCC(=O)O)c3s2)cc1,0
17,Cc1cccc2c(-c3ccncc3)c(-c3ccc(F)cc3)nn12.Cl [GW461487],0
18,O=C1NCCc2[nH]c(-c3ccncc3)cc21,13
19,CCn1c(-c2nonc2N)nc2cncc(CNC3CCNCC3)c21.Cl [SB-747651],0

row,Compound,%Inh [%]
1,O=c1[nH]cc(-c2ccc(O)cc2)c2sc(-c3ccncc3)cc12 [GSK1033723],3
2,CCNCC(Cc1ccccc1)NC(=O)c1cc(Br)c(-c2ccnc3[nH]ccc23)s1.Cl.Cl (centres unmarked) [GSK1383280],0
3,O=C(Nc1ccccc1)c1cccc(Oc2ccc3nccn3n2)c1,0
4,Cl.c1ccc(Oc2ccc(Nc3ccnc4cc(-c5ccc(CN6CCNCC6)o5)ccc34)cc2)nc1 [GW567142],0
5,Cl.Nc1n[nH]c2cc(-c3ccccn3)ccc12 [GSK2189892],15
6,COc1ccc(Nc2nccc(N3CCC(NC(=O)c4cccc(C#N)c4)C3)n2)cc1 (centres unmarked) [GSK1379730],22
7,CC(C(=O)NC1CCN(c2ccnc(Nc3ccc(F)cc3)n2)C1)c1ccc(Cl)cc1 (centres unmarked) [GSK1379713],0
8,c1ccc(Oc2ccc(Nc3ccnc4ccc(-c5ccccn5)cc34)cc2)cc1 [GW407034],5
9,CS(=O)(=O)c1cccc(CNc2nc(Nc3ccc4c(c3)[C@@H]3C[C@@H]4CNC3=O)ncc2C(F)(F)F)c1,98.1
10,COc1cccc(OC)c1C(=O)Nc1cccc(-c2nn3ccccc3c2-c2ccnc(Nc3cccc(F)c3)n2)c1 [GSK361065],10
11,COC(=O)c1cccc(NC(=O)NC2CCN(c3ccnc(Nc4cc(OC)c(OC)c(OC)c4)n3)C2)c1 (centres unmarked) [GSK1379767],34
12,CC(C)c1nc(-c2cccc(NS(=O)(=O)c3ccccc3)c2)c(-c2ccnc(Nc3ccc4c(c3)CN(C)CC4)n2)s1 [GSK1649598],22
13,C[C@@H]1CCN(C(=O)N2CCCC2)C[C@@H]1N(C)c1ncnc2[nH]ccc12,67
14,CSc1nccc(-c2c(-c3ccc(F)cc3)ncn2CCCN2CCOCC2)n1.Cl [SB-217146],0
15,COc1cc2nccc(Nc3ccc(Oc4ccccc4)cc3)c2cc1OC.Cl [GI261656],15
16,Cc1ccc(Nc2ccnc(Nc3ccc4c(c3)CS(=O)(=O)C4)n2)cc1O.Cl [GW579362],89
17,Cc1nnc(-c2ccc3occ(-c4ccc(S(C)=O)cc4)c3n2)o1 (centres unmarked),0
18,O=C(NOCC1CC1)c1cc(Br)c(F)c(F)c1Nc1ccc(I)cc1Cl,0

# System: MRCKA
# Conditions: concentration: 1 μM,replicates: in singlicate; n = 1
row,Compound,%Inh [%]
1,O=C(Nc1cccc(Oc2ccc3nccn3n2)c1)Nc1cccc(C(F)(F)F)c1,0
2,CN(c1ccccc1CNc1nc(Nc2ccc3c(c2)CC(=O)N3)ncc1C(F)(F)F)S(C)(=O)=O,0
3,NC(=O)c1ccc(-c2cc3ncnc(SCC(=O)O)c3s2)cc1,0
4,Cn1ccc2ncnc(Oc3ccc(NC(=O)Nc4cc(C(C)(C)C)on4)c(Cl)c3)c21,13
5,COC(=O)Nc1nc2cc(Oc3ccc(NC(=O)Nc4cc(C(F)(F)F)ccc4Cl)cc3)ccc2[nH]1.Cl [GW697465],5
6,COc1cc2c(Nc3ccc(NC(=O)c4ccccc4)cc3)ncnc2cc1OCCCN1CCOCC1 [GSK301329],0
7,C[C@@H]1CNc2c(sc3ccc4nc(-c5ccc(O)cc5)ccc4c23)C(=O)N1,0
8,CN(c1cccc(CNc2nc(Nc3ccc4c(c3)CC(=O)N4)ncc2C(F)(F)F)c1)S(C)(=O)=O,0
9,O=C(Nc1ccc(Oc2ccc3nc(NC(=O)C4CC4)cn3n2)c(F)c1)c1cccn(-c2ccccc2)c1=O,0
10,Nc1nccc(-c2ccc3c(N)n[nH]c3c2)n1 [GSK1034945],11
11,CNC(=O)c1ccccc1Nc1nc(Nc2cccc(CS(C)(=O)=O)c2)ncc1C.O=CO [GSK1520489],2
12,C[C@@H](Oc1cc(-n2cnc3cc(-c4ccncc4)ccc32)sc1C(N)=O)c1ccccc1Cl [GSK479719],0
13,N#Cc1cccc(C(=O)NC2CCN(c3ccnc(Nc4ccc(F)cc4)n3)C2)c1 (centres unmarked) [GSK1379708],6
14,FC(F)(F)c1cc(Br)cc(Nc2nccc(-c3cnn4ncccc34)n2)c1 [GW810578],0
15,NC(=O)Nc1sc(-c2ccc(F)cc2)cc1C(N)=O [GW789449],0
16,CC(=O)Nc1ccc(-c2cc3ncnc(SCC(=O)O)c3s2)cc1,0
17,Cc1cccc2c(-c3ccncc3)c(-c3ccc(F)cc3)nn12.Cl [GW461487],0
18,O=C1NCCc2[nH]c(-c3ccncc3)cc21,0
19,CCn1c(-c2nonc2N)nc2cncc(CNC3CCNCC3)c21.Cl [SB-747651],7

row,Compound,%Inh [%]
1,O=c1[nH]cc(-c2ccc(O)cc2)c2sc(-c3ccncc3)cc12 [GSK1033723],22
2,CCNCC(Cc1ccccc1)NC(=O)c1cc(Br)c(-c2ccnc3[nH]ccc23)s1.Cl.Cl (centres unmarked) [GSK1383280],64
3,O=C(Nc1ccccc1)c1cccc(Oc2ccc3nccn3n2)c1,9
4,Cl.c1ccc(Oc2ccc(Nc3ccnc4cc(-c5ccc(CN6CCNCC6)o5)ccc34)cc2)nc1 [GW567142],0
5,Cl.Nc1n[nH]c2cc(-c3ccccn3)ccc12 [GSK2189892],0
6,COc1ccc(Nc2nccc(N3CCC(NC(=O)c4cccc(C#N)c4)C3)n2)cc1 (centres unmarked) [GSK1379730],0
7,CC(C(=O)NC1CCN(c2ccnc(Nc3ccc(F)cc3)n2)C1)c1ccc(Cl)cc1 (centres unmarked) [GSK1379713],0
8,c1ccc(Oc2ccc(Nc3ccnc4ccc(-c5ccccn5)cc34)cc2)cc1 [GW407034],2
9,CS(=O)(=O)c1cccc(CNc2nc(Nc3ccc4c(c3)[C@@H]3C[C@@H]4CNC3=O)ncc2C(F)(F)F)c1,0
10,COc1cccc(OC)c1C(=O)Nc1cccc(-c2nn3ccccc3c2-c2ccnc(Nc3cccc(F)c3)n2)c1 [GSK361065],0
11,COC(=O)c1cccc(NC(=O)NC2CCN(c3ccnc(Nc4cc(OC)c(OC)c(OC)c4)n3)C2)c1 (centres unmarked) [GSK1379767],14
12,CC(C)c1nc(-c2cccc(NS(=O)(=O)c3ccccc3)c2)c(-c2ccnc(Nc3ccc4c(c3)CN(C)CC4)n2)s1 [GSK1649598],7
13,C[C@@H]1CCN(C(=O)N2CCCC2)C[C@@H]1N(C)c1ncnc2[nH]ccc12,0
14,CSc1nccc(-c2c(-c3ccc(F)cc3)ncn2CCCN2CCOCC2)n1.Cl [SB-217146],0
15,COc1cc2nccc(Nc3ccc(Oc4ccccc4)cc3)c2cc1OC.Cl [GI261656],0
16,Cc1ccc(Nc2ccnc(Nc3ccc4c(c3)CS(=O)(=O)C4)n2)cc1O.Cl [GW579362],9
17,Cc1nnc(-c2ccc3occ(-c4ccc(S(C)=O)cc4)c3n2)o1 (centres unmarked),0
18,O=C(NOCC1CC1)c1cc(Br)c(F)c(F)c1Nc1ccc(I)cc1Cl,0
